Data reported in the supplement of paper PMC11018630.
Structures can show the parent of a compound that is named as a salt. ± gives the standard deviation of the averaged measurements. In all, about 1,100 compounds were measured (“day of extracellular matrix detachment from plate”: median about 16, lowest 2% from about 10 on). The entries come from a sample that favours the lowest values as a whole. Where a SMILES comes first, the peptide text is derived from it. Bridges are numbered along the chain shown (N, C = ends). [ ]: non-standard residue; d: D form. Orn = NCCC[C@H](N)C(=O)O; Mpa = O=C(O)CCS

test system: RDEB dermal fibroblasts EB71; experiment: day of extracellular matrix detachment from plate (days); higher = delayed detachment (less fibrotic matrix); settings: compound concentration: 10 uM

| Structure (SMILES) | day of extracellular matrix detachment from plate |
| --- | --- |
| O=c1sn(-c2cccc3ccccc23)c(=O)n1Cc1ccccc1 [Tideglusib] | 18.7 ± 4 |
| CC1(C)Cc2c(-c3ccccc3)c(-c3ccc(Cl)cc3)c(CC(=O)O)n2C1 [Licofelone] | 16 |
| NC(=O)c1ccc(I)c([N+](=O)[O-])c1 [Iniparib (BSI-201)] | 12.3 ± 1.1 |
| CCOc1ccc(NC(C)=O)cc1 [Phenacetin] | 12 |
| CC(=O)Nc1ccccc1 [Acetanilide] | 10 ± 1.7 |
| CC(=O)Nc1ccc(O)cc1 [Acetaminophen] | 11 |
| C=C1[C@H](CO)[C@@H](O)C[C@@H]1n1cnc2c(=O)[nH]c(N)nc21 [Entecavir Hydrate] | 12.7 ± 2.9 |
| CCOc1nc2cccc(C(=O)OCc3oc(=O)oc3C)c2n1Cc1ccc(-c2ccccc2-c2noc(=O)[nH]2)cc1 [Azilsartan Medoxomil] | 19 ± 1.7 |
| CCCCCC(=O)O[C@]1(C(C)=O)CC[C@H]2[C@@H]3CCC4=CC(=O)CC[C@]4(C)[C@H]3CC[C@@]21C [Hydroxyprogesterone caproate] | 20 |
| C[C@@H]1C[C@H]2[C@@H]3CCC4=CC(=O)C=C[C@]4(C)[C@@]3(Cl)[C@@H](O)C[C@]2(C)[C@@]1(OC(=O)c1ccco1)C(=O)CCl [Mometasone furoate] | 29.5 ± 7.1 |
| C[C@H](Cc1cc2c(c(C(N)=O)c1)N(CCCO)CC2)NCCOc1ccccc1OCC(F)(F)F [Silodosin] | 11 |
| CCCC(=O)OCOC(=O)C1=C(C)NC(C)=C(C(=O)OC)C1c1cccc(Cl)c1Cl (stereo not drawn) [Clevidipine Butyrate] | 19.3 ± 6.3 |
| CC(=O)OCC(=O)[C@H]1CC[C@H]2[C@@H]3CCC4=CC(=O)CC[C@]4(C)[C@H]3CC[C@]12C [Deoxycorticosterone acetate] | 13 |
| C=C1/C(=C\C=C2/CCC[C@]3(C)[C@@H]([C@H](C)CCCC(C)C)CC[C@@H]23)C[C@@H](O)C[C@@H]1O [Alfacalcidol] | 36 |
| CCCCCCCC(=O)N[C@H](CN1CCCC1)[C@H](O)c1ccc2c(c1)OCCO2 [Eliglustat Tartrate] | 18.3 ± 7.6 |
| COc1ccc(-c2ccc3cc(C(=O)O)ccc3c2)cc1C12CC3CC(CC(C3)C1)C2 [Adapalene] | 16 |
| Cc1c(F)cc(C(=O)NC2CC2)cc1-c1ccc(C(=O)NCC(C)(C)C)cn1 | 16 ± 1.4 |
| CCCCCCCCCCCCCCCC(=O)O[C@@H]1[C@@H](O)[C@@H](O)[C@@H]([C@H](NC(=O)[C@@H]2C[C@@H](CCC)CN2C)[C@H](C)Cl)O[C@@H]1SC [Clindamycin palmitate HCl] | 18 |
| Cc1cn([C@H]2O[C@@H](CO)[C@H](O)[C@H]2F)c(=O)[nH]c1=O [Clevudine] | 15.3 ± 2.3 |
| O=C(O)CCCN1CCC(O[C@@H](c2ccc(Cl)cc2)c2ccccn2)CC1 [Bepotastine Besilate] | 18.7 ± 4 |
| CCOc1ccc(C[C@H]2NC(=O)CCSSC[C@@H](C(=O)N3CCC[C@H]3C(=O)N[C@@H](CCCN)C(=O)NCC(N)=O)NC(=O)[C@H](CC(N)=O)NC(=O)[C@H]([C@@H](C)O)NC(=O)[C@H]([C@@H](C)CC)NC2=O)cc1 [Atosiban Acetate] ([Mpa][dY](Et)ITNCP[Orn]G-NH2; disulfide 1-6) | 19 ± 3 |

| Structure (SMILES) | day of extracellular matrix detachment from plate |
| --- | --- |
| C=C1c2cccc(O)c2C(=O)C2=C(O)[C@]3(O)C(=O)C(C(N)=O)=C(O)[C@@H](N(C)C)[C@@H]3[C@@H](O)[C@H]12 [Methacycline HCl] | 17 ± 1.7 |
| C[C@]12C=CC(=O)C=C1CC[C@@H]1[C@@H]2C(=O)C[C@@]2(C)[C@H]1CC[C@]2(O)C(=O)CO [Prednisone] | 10.3 ± 1.1 |
| C[C@H]1C[C@H]2[C@@H]3CCC4=CC(=O)C=C[C@]4(C)[C@H]3C(=O)C[C@]2(C)[C@@]1(O)C(=O)CO [Meprednisone] | 18.3 ± 8.1 |
| C[C@H]1C[C@@H]2[C@H](C(=O)C[C@@]3(C)[C@H]2CC[C@]3(O)C(=O)CO)[C@@]2(C)C=CC(=O)C=C12 [Methylprednisone] | 18.3 ± 4 |
| CCOC(=O)C1=C[C@@H](OC(CC)CC)[C@H](NC(C)=O)[C@@H](N)C1 [Oseltamivir Phosphate] | 20 ± 1.7 |
| OC1(c2ccc(Cl)c(C(F)(F)F)c2)CCN(CCCC(c2ccc(F)cc2)c2ccc(F)cc2)CC1 [Penfluridol] | 25.5 ± 5 |
| Cc1nc(C)c(Cl)c(O)c1Cl [Clopidol] | 18 ± 1.7 |
| NC(=O)N1CCC(CC(=O)N2CCC([C@H]3c4ncc(Br)cc4CCc4cc(Cl)cc(Br)c43)CC2)CC1 [Lonafarnib] | 25 |
| CCOC(=O)C1=C(C)NC(C)=C(C(=O)OCC)C1c1ccccc1/C=C/C(=O)OC(C)(C)C [Lacidipine] | 19.3 ± 6.3 |
| CCC(=O)NCC[C@@H]1CCc2ccc3c(c21)CCO3 [Ramelteon] | 9.67 ± 1.1 |
| Cc1ccc(C(=O)c2ccc(CC(=O)O)n2C)cc1 [Tolmetin Sodium] | 19.3 ± 1.1 |
| Clc1cccc(Cl)c1NC1=NCCN1 [Clonidine HCl] | 11 ± 1.7 |
| COc1nc(C)nc(Cl)c1NC1=NCCN1 [Moxonidine] | 10 ± 1.7 |
| O=S(=O)(O)CCCS(=O)(=O)O [Eprodisate (disodium)] | 18 |
| FC(F)(F)c1ccc(/C=C/c2nc(COc3ccc(CCCCn4ccnn4)cc3)co2)cc1 [Mubritinib (TAK 165)] | 15.7 ± 6.3 |
| Cc1nc(C(=O)NCC(=O)O)c(O)c2ccc(Oc3ccccc3)cc12 | 23.7 ± 2.3 |
| Nc1nc(=O)c2nc(CNc3ccc(C(=O)N[C@@H](CCC(=O)O)C(=O)O)cc3)cnc2[nH]1 [Folic acid] | 17 |
| O=C1CCc2cc(OCCCCc3nnnn3C3CCCCC3)ccc2N1 [Cilostazol] | 10.3 ± 1.1 |
| O=C1CCc2ccc(OCCCCN3CCN(c4cccc(Cl)c4Cl)CC3)cc2N1 [Aripiprazole] | 19.3 ± 6.3 |
| Cn1nnc2c(C(N)=O)ncn2c1=O [Temozolomide] | 9.67 ± 1.1 |
| Nc1c(CC(=O)O)cccc1C(=O)c1ccc(Br)cc1 [Bromfenac Sodium] | 13 |

| Structure (SMILES) | day of extracellular matrix detachment from plate |
| --- | --- |
| CC1(C)S[C@@H]2[C@H](NC(=O)[C@H](NC(=O)N3CCN(S(C)(=O)=O)C3=O)c3ccccc3)C(=O)N2[C@H]1C(=O)O [Mezlocillin Sodium] | 13 |
| Cc1cccc(-c2nn3c(c2-c2ccnc4ccc(C(N)=O)cc24)CCC3)n1 | 29.5 ± 9.2 |
| CCN(CCCc1ccccc1)CCCc1ccccc1 [Alverine Citrate] | 18 |
| C=CCc1cc(OC)c(O)c(C(=O)NCCO)c1 [Alibendol] | 15.7 ± 6.3 |
| Nc1ccc(/N=N/c2ccccc2)c(N)n1 [Phenazopyridine HCl] | 13 |
| C[C@@H](NCCCc1cccc(C(F)(F)F)c1)c1cccc2ccccc12 [Cinacalcet HCl] | 12.3 ± 1.1 |
| NS(=O)(=O)c1ccc(C(=O)O)cc1 [Carzenide] | 12.3 ± 2.3 |
| CC[C@H](C)C(=O)O[C@H]1C[C@H](O)C=C2C=C[C@H](C)[C@H](CC[C@@H](O)C[C@@H](O)CC(=O)O)[C@H]21 [Pravastatin sodium] | 20 ± 1.7 |
| O=C(NC(Cc1cc(=O)[nH]c2ccccc12)C(=O)O)c1ccc(Cl)cc1 (stereo not drawn) [Rebamipide] | 15.7 ± 6.3 |
| CC1(C)[C@@H](OC(=O)CCC(=O)O)CC[C@]2(C)[C@H]3C(=O)C=C4[C@@H]5C[C@@](C)(C(=O)O)CC[C@]5(C)CC[C@@]4(C)[C@]3(C)CC[C@@H]12 [Carbenoxolone Sodium] | 13 |
| CC[C@H](C)C[C@H](C)CCCCCCCCC(=O)N[C@H]1C[C@@H](O)[C@@H](NCCN)NC(=O)[C@@H]2[C@@H](O)CCN2C(=O)[C@H]([C@H](O)CCN)NC(=O)[C@H]([C@H](O)[C@@H](O)c2ccc(O)cc2)NC(=O)[C@@H]2C[C@@H](O)CN2C(=O)[C@H]([C@@H](C)O)NC1=O [Caspofungin Acetate] | 18 |
| CC(CCc1ccc(O)cc1)NCC(O)c1ccc(O)cc1 (stereo not drawn) [Ractopamine HCl] | 13 |
| N#CC[C@H](C1CCCC1)n1cc(-c2ncnc3[nH]ccc23)cn1 | 16 |
| Cc1cn(-c2cc(NC(=O)c3ccc(C)c(Nc4nccc(-c5cccnc5)n4)c3)cc(C(F)(F)F)c2)cn1 [Nilotinib (AMN-107)] | 30.5 ± 6 |
| O=c1oc2c(O)c(O)cc3c(=O)oc4c(O)c(O)cc1c4c23 [Ellagic acid] | 10.3 ± 1.1 |
| CO/N=C(\C(=O)N[C@@H]1C(=O)N2C(C(=O)O)=C(CSc3nnnn3C)CS[C@H]12)c1csc(N)n1 [Cefmenoxime hydrochloride] | 18 ± 1.4 |
| CCN1CCN(C(=O)N[C@@H](C(=O)N[C@@H]2C(=O)N3[C@@H]2SC(C)(C)[C@@H]3C(=O)O)c2ccccc2)C(=O)C1=O [Piperacillin Sodium] | 13 |
| CCN1CCN(C(=O)N[C@@H](C(=O)N[C@@H]2C(=O)N3C(C(=O)O)=C(CSc4nnnn4C)CS[C@H]23)c2ccc(O)cc2)C(=O)C1=O [Cefoperazone] | 10.3 ± 1.1 |
| CC(C)[C@H]1C(=O)N[C@@H](CCCNC(=N)N)C(=O)NCC(=O)N[C@@H](CC(=O)O)C(=O)N[C@H](Cc2ccccc2)C(=O)N1C [Cilengitide] | 6 |
| NC(=O)[C@@H]1CSSCCC(=O)N[C@@H](CCCCN=C(N)N)C(=O)NCC(=O)N[C@@H](CC(=O)O)C(=O)N[C@@H](Cc2c[nH]c3ccccc23)C(=O)N2CCC[C@H]2C(=O)N1 [Eptifibatide Acetate] | 22 |
| CCCCCCCCCC(=O)N[C@@H](Cc1c[nH]c2ccccc12)C(=O)N[C@H](CC(N)=O)C(=O)N[C@@H](CC(=O)O)C(=O)N[C@@H]1C(=O)NCC(=O)N[C@@H](CCCN)C(=O)N[C@@H](CC(=O)O)C(=O)N[C@H](C)C(=O)N[C@@H](CC(=O)O)C(=O)NCC(=O)N[C@H](CO)C(=O)N[C@@H]([C@H](C)CC(=O)O)C(=O)N[C@@H](CC(=O)c2ccccc2N)C(=O)O[C@@H]1C [Daptomycin] | 22 |
